# Measurements published in the supplement of paper PMC6555819.
# Legend:
# Assay in all cases: PBM binding z-score (relative to random genomic background probes); higher = stronger binding; sequences stand for … in GC…GCGATTGACAGCGTAGAATGAAGG
# [1] = system: FXR:RXRa (NR concentration 270 nM, RXRa partner concentration 90 nM)
# How it was run: (§1)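 Each nuclear receptor dimer, without ligand, was incubated for 1 h on custom Agilent 4×180K protein-binding microarrays. Binding was detected with antibodies against each partner (one per run), and scanned fluorescence was regression-normalized. The binding z-scores are referenced to random human genomic background probes.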
# [2] = system: LXRa:RXRa (NR concentration 270 nM, RXRa partner concentration 90 nM)
# How it was run: as §1
# [3] = system: LXRa homodimer (NR concentration 270 nM)
# How it was run: as §1
# [4] = system: LXRb:RXRa (NR concentration 270 nM, RXRa partner concentration 90 nM)
# How it was run: as §1
# [5] = system: LXRb homodimer (NR concentration 270 nM)
# How it was run: as §1
# [6] = system: PPARa:RXRa (NR concentration 270 nM, RXRa partner concentration 90 nM)
# How it was run: as §1
# [7] = system: PPARg:RXRa (NR concentration 180 nM, RXRa partner concentration 90 nM)
# How it was run: as §1
# [8] = system: PPARg:RXRa 270nM:90nM, anti-RXR (NR concentration 270 nM, RXRa partner concentration 90 nM)
# How it was run: as §1
# [9] = system: PPARg:RXRa 30nM:10nM, anti-RXR (NR concentration 30 nM, RXRa partner concentration 10 nM)
# How it was run: as §1
# [10] = system: PPARg:RXRa 90nM:30nM, anti-RXR (NR concentration 90 nM, RXRa partner concentration 30 nM)
# How it was run: as §1
# [11] = system: PPARg:RXRa DBDmut IVT, anti-RXR (DBD mutation: RXRa K156A/R161A, NR concentration 270 nM, RXRa partner concentration 90 nM)
# How it was run: as §1
# [12] = system: PPARg:RXRa IVT, anti-PPARg (NR concentration 270 nM, RXRa partner concentration 90 nM)
# How it was run: as §1
# [13] = system: PPARg DBDmut:RXRa IVT, anti-PPARg (DBD mutation: PPARg1 K132A/R137A, NR concentration 270 nM, RXRa partner concentration 90 nM)
# How it was run: as §1
# [14] = system: PPARg DBDmut IVT, anti-PPARg (DBD mutation: PPARg1 K132A/R137A, NR concentration 270 nM)
# How it was run: as §1
# [15] = system: PPARg homodimer (NR concentration 180 nM)
# How it was run: as §1
# [16] = system: PXR:RXRa (NR concentration 270 nM, RXRa partner concentration 90 nM)
# How it was run: as §1
# [17] = system: PXR homodimer (NR concentration 270 nM)
# How it was run: as §1
# [18] = system: RARa:RXR (NR concentration 270 nM, RXRa partner concentration 90 nM)
# How it was run: as §1
# [19] = system: RARa homodimer (NR concentration 270 nM)
# How it was run: as §1
# [20] = system: RARb:RXRa (NR concentration 270 nM, RXRa partner concentration 90 nM)
# How it was run: as §1
Sequence,PBM binding z-score [1],PBM binding z-score [2],PBM binding z-score [3],PBM binding z-score [4],PBM binding z-score [5],PBM binding z-score [6],PBM binding z-score [7],PBM binding z-score [8],PBM binding z-score [9],PBM binding z-score [10],PBM binding z-score [11],PBM binding z-score [12],PBM binding z-score [13],PBM binding z-score [14],PBM binding z-score [15],PBM binding z-score [16],PBM binding z-score [17],PBM binding z-score [18],PBM binding z-score [19],PBM binding z-score [20]
CGTCCCAGGTCAATGCTAGGTCAGTGAAAGCATT,4.29,4.18,2.32,3.02,-0.0307,3.94,2.35,3.05,0.367,1.97,2.01,2.96,-0.129,-0.875,3.66,3.21,0.306,4.72,-0.102,4.37
ATCGAAAGGCCGACGAGGTGAGTATACACCGTTT,0.135,-0.127,-0.565,-0.439,-0.414,-0.0782,0.686,-0.414,-0.0742,-0.119,-0.57,0.479,0.035,0.014,-0.108,-0.0744,-0.0811,0.0866,-0.372,1.33
ATAACGAGGGCACGCTGAGTTGATAGCAGAGTAG,0.657,1.11,-0.0272,0.34,0.00771,2.24,2.45,1.88,0.803,1.22,4.2,4.09,1.98,1.47,0.669,1.83,0.518,1.04,-0.277,2.61
CAAACTAGGTCAAGGACAAAGTCGGTTTGTGCCA,3.65,2.54,0.38,1.43,0.178,4.59,7.75,6.74,4.87,6.38,8.57,8.47,0.998,1.42,2.03,1.6,0.0226,1.91,-0.478,4.15
CGTCCAAGGTCAGCAGGTCAGTGTAAGCGACGTG,5.5,4.05,0.506,3.05,-0.03,4.91,4.14,4.68,1.12,3.01,2.97,3.67,-0.32,-0.582,2.97,3.74,0.447,5.09,1.36,5.35
GCTAGCAGGCCATTTGGTTCACTCAATGACGGGC,-0.456,-0.57,-0.84,-0.649,-0.937,-0.204,0.226,-0.536,-0.633,-0.582,1.03,-0.11,-0.667,-0.975,-0.906,-0.151,0.221,-0.572,-0.886,0.187
CGAACGCGGGCATGAGTTGATAGCAAATGCCGAT,-0.653,-0.715,-0.461,-0.883,-1.24,-0.441,0.36,-0.484,-0.861,-0.633,-0.0191,-0.364,-0.145,-0.957,-0.435,-0.69,-0.265,-0.878,-0.807,-0.0245
AATACAGGCTCACTAGGCCAGAGTAGGTACGAAT,-0.561,-0.71,-0.282,-0.839,-0.695,-0.441,0.692,0.176,0.027,-0.114,0.83,1.96,0.786,0.55,-0.108,-0.759,-0.466,-0.759,-0.709,-0.981
TGTCAAAGTTCAAAGATAACGTAAGTATCCACAC,6.56,6.17,4.28,4.11,2.1,5.01,7.86,6.97,4.95,6.88,-0.252,3.78,1.64,1.45,2.47,4.66,3.83,3.6,1.54,4.92
TCATGTAGGTAAATGCTAGGTGAAAGTCCGATCT,0.737,0.46,0.144,0.503,0.151,1.33,0.723,2.1,2.88,2.6,4.15,3.44,0.811,1.12,0.796,0.502,0.512,0.568,1.39,0.378
ACTAGCAGGCCAAGGGCCACTCAAGATTAGTCCG,-0.56,-0.559,-0.856,-1,-1.27,0.699,2.13,3.13,1.28,2.51,0.244,0.822,-0.352,-1.82,-0.633,-0.879,-0.75,-0.678,-0.685,0.884
TCGAGTAGGTTAGTCGGGGCATTCACCCAACATA,0.0292,0.103,-0.165,0.627,-0.651,0.713,0.0859,0.905,0.99,0.993,2.26,1.7,-0.581,-0.56,0.252,0.243,-0.193,0.377,0.343,0.447
TAGCCTAGGTCATTCAGGTGCCAGTATAGAAAGC,4.93,3.74,0.777,2.77,0.913,3.55,1.87,2.27,0.493,1.54,1.57,2.83,0.483,-0.0925,1.13,2.17,0.327,2.34,-0.175,3.6
CCTACTGGGCCAAAGGTCACTGATTCCAATGCTC,4.23,4.62,2.37,4.72,0.63,6.39,12.2,10.6,10.2,11.6,5.75,7.12,0.0303,-0.418,3.54,5.27,1.1,6.62,1.82,4.56
GCGACTGGGGCAAAGCAAGTTACCATAAGGTTGG,-0.106,-0.224,-0.376,-0.3,-0.665,0.868,0.964,1.1,-0.269,0.301,4.67,3.4,-0.185,-1.06,0.355,-0.0344,-0.458,0.375,-0.721,0.659
